# In the supplement of paper PMC7765376:
# Counter-ions that a name gives are not always drawn. Over roughly 1,500 compounds, “Excess HSA synergy score (sum over dose matrix of excess over highest single agent)” has its median near 43; the lowest 2% begin near -900. The full list was thinned out, with the lowest values kept by preference.
# Test system: PEO-1
# Assay: Excess HSA synergy score (sum over dose matrix of excess over highest single agent) (score (summed % response)); higher = less synergy / more antagonism (negative = synergy)
# Conditions: 72 h, read-out: viability/apoptosis luminescence (CellTiter-Glo or Caspase3-Glo / not stated per table)
# [1] = matrix design: 6x6, 5-fold dilutions (primary screen)
# [2] = matrix design: 10x10, 9-step dilutions (confirmatory)
SMILES,Excess HSA synergy score [1],Excess HSA synergy score [2]
CC[C@@]1(O)C(=O)OCc2c1cc1n(c2=O)Cc2cc3cc(O)ccc3nc2-1 [10-hydroxycamptothecin] + CC[C@H](NC(=O)[C@H](C)NC)C(=O)N1C[C@@H](O)C[C@H]1Cc1c(-c2[nH]c3cc(F)ccc3c2C[C@@H]2C[C@H](O)CN2C(=O)[C@H](CC)NC(=O)[C@H](C)NC)[nH]c2cc(F)ccc12 [Birinapant],-38.5,–
CC[C@@]1(O)C[C@H](O[C@H]2C[C@H](N(C)C)[C@H](O[C@H]3C[C@H](O)[C@H](O[C@H]4CCC(=O)[C@H](C)O4)[C@H](C)O3)[C@H](C)O2)c2c(cc3c(c2O)C(=O)c2c(O)cccc2C3=O)[C@H]1C(=O)OC [Aclarubicin] + CC[C@H](NC(=O)[C@H](C)NC)C(=O)N1C[C@@H](O)C[C@H]1Cc1c(-c2[nH]c3cc(F)ccc3c2C[C@@H]2C[C@H](O)CN2C(=O)[C@H](CC)NC(=O)[C@H](C)NC)[nH]c2cc(F)ccc12 [Birinapant],-147,-1130
CCc1cc(-c2n[nH]c(C)c2-c2ccc3c(c2)OCCO3)c(O)cc1O + CC[C@H](NC(=O)[C@H](C)NC)C(=O)N1C[C@@H](O)C[C@H]1Cc1c(-c2[nH]c3cc(F)ccc3c2C[C@@H]2C[C@H](O)CN2C(=O)[C@H](CC)NC(=O)[C@H](C)NC)[nH]c2cc(F)ccc12 [Birinapant],405,–
COC1=C2C[C@@H](C)C[C@H](OC)[C@H](O)[C@@H](C)/C=C(\C)[C@H](OC(N)=O)[C@@H](OC)/C=C\C=C(/C)C(=O)NC(=CC1=O)C2=O [Geldanamycin] + CC[C@H](NC(=O)[C@H](C)NC)C(=O)N1C[C@@H](O)C[C@H]1Cc1c(-c2[nH]c3cc(F)ccc3c2C[C@@H]2C[C@H](O)CN2C(=O)[C@H](CC)NC(=O)[C@H](C)NC)[nH]c2cc(F)ccc12 [Birinapant],115,-710
COc1cccc2c1C(=O)c1c(O)c3c(c(O)c1C2=O)C[C@@](O)(C(=O)CO)C[C@@H]3O[C@H]1C[C@H](N)[C@@H](O)[C@H](C)O1 [Epirubicin hydrochloride] + CC[C@H](NC(=O)[C@H](C)NC)C(=O)N1C[C@@H](O)C[C@H]1Cc1c(-c2[nH]c3cc(F)ccc3c2C[C@@H]2C[C@H](O)CN2C(=O)[C@H](CC)NC(=O)[C@H](C)NC)[nH]c2cc(F)ccc12 [Birinapant],-93.1,–
Cn1cc(/C=C/C(=O)c2cccc(F)c2)cc1/C=C/C(=O)NO + CC[C@H](NC(=O)[C@H](C)NC)C(=O)N1C[C@@H](O)C[C@H]1Cc1c(-c2[nH]c3cc(F)ccc3c2C[C@@H]2C[C@H](O)CN2C(=O)[C@H](CC)NC(=O)[C@H](C)NC)[nH]c2cc(F)ccc12 [Birinapant],132,–
CC[C@@]1(O)C(=O)OCc2c1cc1n(c2=O)Cc2cc3c(CN(C)C)c(O)ccc3nc2-1 [Topotecan hydrochloride] + CC[C@H](NC(=O)[C@H](C)NC)C(=O)N1C[C@@H](O)C[C@H]1Cc1c(-c2[nH]c3cc(F)ccc3c2C[C@@H]2C[C@H](O)CN2C(=O)[C@H](CC)NC(=O)[C@H](C)NC)[nH]c2cc(F)ccc12 [Birinapant],-166,-963
O=C(C1CC1)N1CC[C@@H](Cn2c(-c3ccc(-c4ccc5occc5c4)cc3)nc3cnccc32)C1 + CC[C@H](NC(=O)[C@H](C)NC)C(=O)N1C[C@@H](O)C[C@H]1Cc1c(-c2[nH]c3cc(F)ccc3c2C[C@@H]2C[C@H](O)CN2C(=O)[C@H](CC)NC(=O)[C@H](C)NC)[nH]c2cc(F)ccc12 [Birinapant],117,–
Nc1nccc(-c2ccc3noc(-c4ccc(Cl)cc4)c3c2)n1 [Pim 1 Inhibitor 2] + CC[C@H](NC(=O)[C@H](C)NC)C(=O)N1C[C@@H](O)C[C@H]1Cc1c(-c2[nH]c3cc(F)ccc3c2C[C@@H]2C[C@H](O)CN2C(=O)[C@H](CC)NC(=O)[C@H](C)NC)[nH]c2cc(F)ccc12 [Birinapant],12.2,–
C[Se]CC[C@H](N)C(=O)O [L-selenomethionine] + CC[C@H](NC(=O)[C@H](C)NC)C(=O)N1C[C@@H](O)C[C@H]1Cc1c(-c2[nH]c3cc(F)ccc3c2C[C@@H]2C[C@H](O)CN2C(=O)[C@H](CC)NC(=O)[C@H](C)NC)[nH]c2cc(F)ccc12 [Birinapant],115,–
CC1(C)O[C@H]2CC(=O)OC[C@]23[C@H]2CC[C@@]4(C)[C@H](c5ccoc5)OC(=O)[C@H]5O[C@]54[C@]2(C)C(=O)C[C@@H]13 [Limonin] + CC[C@H](NC(=O)[C@H](C)NC)C(=O)N1C[C@@H](O)C[C@H]1Cc1c(-c2[nH]c3cc(F)ccc3c2C[C@@H]2C[C@H](O)CN2C(=O)[C@H](CC)NC(=O)[C@H](C)NC)[nH]c2cc(F)ccc12 [Birinapant],15.5,–
CCc1cc2c(cc1N1CCC(N3CCOCC3)CC1)C(C)(C)c1[nH]c3cc(C#N)ccc3c1C2=O + CC[C@H](NC(=O)[C@H](C)NC)C(=O)N1C[C@@H](O)C[C@H]1Cc1c(-c2[nH]c3cc(F)ccc3c2C[C@@H]2C[C@H](O)CN2C(=O)[C@H](CC)NC(=O)[C@H](C)NC)[nH]c2cc(F)ccc12 [Birinapant],183,–
CCc1c2c(nc3ccc(O)cc13)-c1cc3c(c(=O)n1C2)COC(=O)[C@]3(O)CC + CC[C@H](NC(=O)[C@H](C)NC)C(=O)N1C[C@@H](O)C[C@H]1Cc1c(-c2[nH]c3cc(F)ccc3c2C[C@@H]2C[C@H](O)CN2C(=O)[C@H](CC)NC(=O)[C@H](C)NC)[nH]c2cc(F)ccc12 [Birinapant],0.514,–
Cc1cccc(Nc2nc(-c3ccncc3)cs2)c1 + CC[C@H](NC(=O)[C@H](C)NC)C(=O)N1C[C@@H](O)C[C@H]1Cc1c(-c2[nH]c3cc(F)ccc3c2C[C@@H]2C[C@H](O)CN2C(=O)[C@H](CC)NC(=O)[C@H](C)NC)[nH]c2cc(F)ccc12 [Birinapant],69.4,–
Cc1ccc(C(=O)N(CCCN)[C@@H](c2nc3cc(Cl)ccc3c(=O)n2Cc2ccccc2)C(C)C)cc1 [Ispinesib] + CC[C@H](NC(=O)[C@H](C)NC)C(=O)N1C[C@@H](O)C[C@H]1Cc1c(-c2[nH]c3cc(F)ccc3c2C[C@@H]2C[C@H](O)CN2C(=O)[C@H](CC)NC(=O)[C@H](C)NC)[nH]c2cc(F)ccc12 [Birinapant],-86.8,–
C=CCNc1c(O)cc2c(O)c1C[C@@H](C)C[C@H](OC)[C@H](O)[C@@H](C)/C=C(\C)[C@H](OC(N)=O)[C@@H](OC)/C=C\C=C(/C)C(=O)N2 [Retaspimycin] + CC[C@H](NC(=O)[C@H](C)NC)C(=O)N1C[C@@H](O)C[C@H]1Cc1c(-c2[nH]c3cc(F)ccc3c2C[C@@H]2C[C@H](O)CN2C(=O)[C@H](CC)NC(=O)[C@H](C)NC)[nH]c2cc(F)ccc12 [Birinapant],-10.7,–
COc1cccc2c1C(=O)c1c(O)c3c(c(O)c1C2=O)C[C@@](O)(C(=O)CO)C[C@@H]3O[C@H]1C[C@H](N)[C@H](O)[C@H](C)O1 [Doxorubicin] + CC[C@H](NC(=O)[C@H](C)NC)C(=O)N1C[C@@H](O)C[C@H]1Cc1c(-c2[nH]c3cc(F)ccc3c2C[C@@H]2C[C@H](O)CN2C(=O)[C@H](CC)NC(=O)[C@H](C)NC)[nH]c2cc(F)ccc12 [Birinapant],-136,–
COc1cc(F)c(C(C)C)cc1-c1ccc(C(F)(F)F)cc1CN1C(=O)O[C@H](c2cc(C(F)(F)F)cc(C(F)(F)F)c2)[C@@H]1C [Anacetrapib] + CC[C@H](NC(=O)[C@H](C)NC)C(=O)N1C[C@@H](O)C[C@H]1Cc1c(-c2[nH]c3cc(F)ccc3c2C[C@@H]2C[C@H](O)CN2C(=O)[C@H](CC)NC(=O)[C@H](C)NC)[nH]c2cc(F)ccc12 [Birinapant],-71.8,–
CCCCCN(CCC12CC3CC(CC(C3)C1)C2)C(=O)NCCCc1ccncc1 + CC[C@H](NC(=O)[C@H](C)NC)C(=O)N1C[C@@H](O)C[C@H]1Cc1c(-c2[nH]c3cc(F)ccc3c2C[C@@H]2C[C@H](O)CN2C(=O)[C@H](CC)NC(=O)[C@H](C)NC)[nH]c2cc(F)ccc12 [Birinapant],297,–
Cc1c[nH]c(/C=C2\C(=O)Nc3ccccc32)c1CCC(=O)O + CC[C@H](NC(=O)[C@H](C)NC)C(=O)N1C[C@@H](O)C[C@H]1Cc1c(-c2[nH]c3cc(F)ccc3c2C[C@@H]2C[C@H](O)CN2C(=O)[C@H](CC)NC(=O)[C@H](C)NC)[nH]c2cc(F)ccc12 [Birinapant],54.2,–
O=C(N[C@@H](c1ccccc1)[C@@H]1CCCCN1)c1cccc(C(F)(F)F)c1Cl + CC[C@H](NC(=O)[C@H](C)NC)C(=O)N1C[C@@H](O)C[C@H]1Cc1c(-c2[nH]c3cc(F)ccc3c2C[C@@H]2C[C@H](O)CN2C(=O)[C@H](CC)NC(=O)[C@H](C)NC)[nH]c2cc(F)ccc12 [Birinapant],61.9,–
CC(=O)O/N=C1/C(=C2/C(=O)Nc3cc(Br)ccc32)Nc2ccccc21 [6-Bromoindirubin-3'-acetoxime] + CC[C@H](NC(=O)[C@H](C)NC)C(=O)N1C[C@@H](O)C[C@H]1Cc1c(-c2[nH]c3cc(F)ccc3c2C[C@@H]2C[C@H](O)CN2C(=O)[C@H](CC)NC(=O)[C@H](C)NC)[nH]c2cc(F)ccc12 [Birinapant],131,–
NC(=O)Nc1cc(-c2cccc(F)c2)sc1C(=O)N[C@H]1CCCNC1 + CC[C@H](NC(=O)[C@H](C)NC)C(=O)N1C[C@@H](O)C[C@H]1Cc1c(-c2[nH]c3cc(F)ccc3c2C[C@@H]2C[C@H](O)CN2C(=O)[C@H](CC)NC(=O)[C@H](C)NC)[nH]c2cc(F)ccc12 [Birinapant],119,–
